A short description of assay [1]: inhibitors of TNFa-induced NFkB p65 translocation, primary screen, imaging, HUVEC, MLSMR starter and 10KST1 sets (AID 438;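 active = inhibition above 20% together with a positive visual image hit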;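 also: compound added about 3h40 before a 20 min TNFalpha stimulation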;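 as to inhibition: signal is the nuclear over cytoplasmic p65 intensity ratio per well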). Particulars: HUVEC TNFa-induced p65 nuclear translocation; cell count: measured here: nuclei count (cytotoxicity indicator), at 2.08 µM; inhibition: at 2 µM, stronger effect = higher value, 0% TNFa-plus-vehicle, 100% no-TNFa wells.
Assay [2] in a line: inhibitors of mutant huntingtin aggregation, primary screen, imaging, exon1htt(103Q)mCFP cells, high-content imaging (AID 483).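 Also: compound exposure lasted 3 days before fixation.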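 As to nuclei count: percent of the per-plate median nuclei count of sample wells.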 The note with it: exon1htt(103Q)mCFP cell line, aggregate imaging, at 2 µM; inhibition of aggregation: stronger effect = higher value; nuclei count: measured here: cell count, toxicity.
Assay [3] is described as follows: inhibitors of E-selectin induction by TNFa, primary screen, imaging, HUVEC, immunofluorescence, MLSMR starter and 10KST1 sets (AID 487;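 active = visually confirmed hit in the image check and inhibition above 20%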;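 as to inhibition: signal is fraction of cell area covered by stained E-selectin grains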;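 as to nuclei count: 100% = median nuclei count of all wells on the same plate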). Particulars: HUVEC TNFalpha-induced E-selectin immunofluorescence imaging, at 2 µM; inhibition: stronger effect = higher value; nuclei count: measured here: cell number, toxicity.
Assay [4] concerns the target Voltage-gated potassium channel subunit beta-2 (Rattus norvegicus) (UniProt P62483). Briefly: KvBeta enzyme negative modulators, primary screen, biochemical, NADPH fluorescence (AID 622;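 active = fluorescence slope higher than the sample average by over 3 SD, cut at about -0.22 in these data, passing the limit was not always enough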;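 also: slope of raw intensity against log time taken from 70 to 1610 s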). The note with it: recombinant KvBeta, 4-cyanobenzaldehyde reduction, at 10 µM, stronger effect = higher value.
Assay [5] shares this target. Briefly: KvBeta positive modulators, primary screen, biochemical, NADPH fluorescence (AID 623;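 active = NADPH fluorescence slope more negative than the mean of all samples by about 3 SD, 99.7% confidence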;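 also: fluorescence intensity change per second fitted from 20 to 320 s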). Particulars: Recombinant KvBeta, NADPH fluorescence decrease slope, 10 min; at 10 µM; stronger effect = lower value.
Assay [6] has as its target Alpha-2C adrenergic receptor (Homo sapiens) (UniProt P18825). Kind of assay: modulators of alpha2C/GIRK thallium flux, primary screen, cell-based, HEK293 alpha2C/GIRK1/2 (AID 624;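 active = fluorescence slope after compound addition differing from the mean of all screened samples at 99.7% confidence, in either direction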;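 also: slope of fluorescence ratio to pre-addition baseline per second over 15 to 24 s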). Particulars: thallium flux BTC fluorescence, at 10 µM, actives lie on both sides.
Assay [7] in a line: inhibitors of Sendai virus-induced IRF3 signaling, primary screen, TLR/RLR signaling modifier project, cell-based, Sendai virus stimulus, luciferase, 10K MLSCN set (AID 602276;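 active = inhibition at or above 50% at 10 µM; inactive = inhibition below 50%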;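 also: firefly luciferase from ISG56 promoter only with Renilla not read in this screen; 0% = Sendai virus plus DMSO and 100% = medium plus DMSO without virus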). The note with it: HEK293 RL24 IRF3 luciferase reporter, at 10 µM, stronger effect = higher value.
The nature of assay [8]: inhibitors of poly I:C-induced TLR3 signaling, primary screen, cell-based, poly I:C stimulus, luciferase, 10K MLSCN set (AID 602277;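 active = inhibition of the reporter signal at or above 50%; inactive = inhibition below 50%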). Particulars: HEK293-TLR3 RL24 IRF3 luciferase reporter, at 10 µM, stronger effect = higher value.

The source made the active and inactive calls.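 The calls were made as follows, unless noted: active = visual image review flags a hit and inhibition of aggregation exceeds 20%; inconclusive = visual hit but inhibition at or below 20%; inactive = no hit on visual image review.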

As usually defined, the inhibition is the drop in the measured response relative to a control, in per cent.

Chain of Alpha-2C adrenergic receptor (Homo sapiens) (P18825 whole entry, looked up): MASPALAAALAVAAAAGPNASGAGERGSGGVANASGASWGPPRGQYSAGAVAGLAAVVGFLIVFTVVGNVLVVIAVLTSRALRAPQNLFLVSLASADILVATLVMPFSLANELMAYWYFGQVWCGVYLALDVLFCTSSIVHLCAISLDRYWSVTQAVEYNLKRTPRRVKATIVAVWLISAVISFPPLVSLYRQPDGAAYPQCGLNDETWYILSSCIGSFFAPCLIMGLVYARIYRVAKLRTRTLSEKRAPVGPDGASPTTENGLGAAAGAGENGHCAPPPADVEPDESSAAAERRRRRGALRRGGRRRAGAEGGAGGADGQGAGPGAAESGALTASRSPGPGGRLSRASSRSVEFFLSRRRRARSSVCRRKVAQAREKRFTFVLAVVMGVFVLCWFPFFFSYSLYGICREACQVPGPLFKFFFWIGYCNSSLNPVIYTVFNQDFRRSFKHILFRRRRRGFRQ
Chain of Voltage-gated potassium channel subunit beta-2 (Rattus norvegicus) (P62483 whole entry, looked up): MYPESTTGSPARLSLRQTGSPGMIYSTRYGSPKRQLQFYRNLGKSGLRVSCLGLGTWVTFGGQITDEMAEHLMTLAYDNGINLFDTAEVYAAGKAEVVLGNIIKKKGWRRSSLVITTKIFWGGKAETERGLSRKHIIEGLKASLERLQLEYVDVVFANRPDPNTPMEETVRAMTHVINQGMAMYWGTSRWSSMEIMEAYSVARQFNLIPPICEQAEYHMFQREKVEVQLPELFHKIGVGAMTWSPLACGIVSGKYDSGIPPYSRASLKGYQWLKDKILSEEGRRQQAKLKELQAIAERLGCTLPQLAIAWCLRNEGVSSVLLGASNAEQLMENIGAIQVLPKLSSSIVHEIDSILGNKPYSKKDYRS

With `COc1ccc(C2CC(c3ccc(Cl)cc3Cl)n3nc(N)nc3N2)cc1` (stereo not drawn), in assay [1], the cell count came to 461. Further, the inhibition in assay [1] was -1.8% (inactive); in assay [3], -1.4% (inactive); in assay [7], 9.25% (inactive); in assay [8], 25.2% (inactive). For the same molecule, the inhibition of aggregation in assay [2] was -8.9% (inactive). In addition, the nuclei count in assay [2] worked out at 66.5%; in assay [3], 101%. For the same molecule, the fluorescence slope in assay [4] is -0.592 (inactive). Also, the NADPH fluorescence slope in assay [5] is -5.5e-05 (inactive). Also, the slope in assay [6] is 0.00726 (inactive).
As to `COc1ccc(CN(C(=O)c2oc3ccccc3c2C)C2CCS(=O)(=O)C2)cc1` (stereo not drawn), in assay [1], the cell count is 592. The inhibition was 1.7% (inactive) in assay [1], -5.9% (inactive) in assay [3], -2.17% (inactive) in assay [7] and 8.82% (inactive) in assay [8]. In addition, in assay [2], the inhibition of aggregation is 7.1% (inactive). In addition, the results for the nuclei count in assay [2] and in assay [3] were 87.3% and 102%, respectively. Moreover, the fluorescence slope in assay [4] was -0.444 (inactive). The NADPH fluorescence slope in assay [5] is 2.9e-05 (inactive). In addition, the slope in assay [6] is 0.00692 (inactive).
For `O=C(CCS(=O)(=O)c1cccc2nsnc12)NCc1ccccc1`, in assay [1], the cell count is 718. Moreover, the inhibition was 3.1% (inactive) in assay [1], -24.5% (inactive) in assay [3], -2.94% (inactive) in assay [7] and 5.74% (inactive) in assay [8]. In addition, the inhibition of aggregation in assay [2] was -14.8% (inactive). The nuclei count in assay [2] came out at 93.6%; in assay [3], 114%. Further, in assay [4], the fluorescence slope was -0.567 (inactive). For the same molecule, the NADPH fluorescence slope in assay [5] is 3.6e-05 (inactive). The slope in assay [6] was 0.00505 (inactive).
On to `O=C(NCC(c1cccnc1)N1CCOCC1)c1cccs1` (stereo not drawn), for which the cell count in assay [1] is 357. The inhibition in assay [1] is 9.8% (inactive); in assay [3] it was -81% (inactive); in assay [7], 5.49% (inactive); in assay [8] it was 10.9% (inactive). Further, in assay [2], the inhibition of aggregation was -3.5% (inactive). Further, the nuclei count in assay [2] was determined as 97.5%; in assay [3], 123%. In addition, the fluorescence slope in assay [4] was -0.414 (inactive). Moreover, the NADPH fluorescence slope in assay [5] is -1.2e-05 (inactive). For the same molecule, in assay [6], the slope is 0.00412 (inactive).
On to `COc1cc2c(cc1OC)CN(CC(=O)Nc1cccc(C)c1)CC2`, for which, in assay [1], the cell count came to 384. The inhibition in assay [1] is 3.5% (inactive); in assay [3], -74.2% (inactive); in assay [7], 7.7% (inactive); in assay [8], 9.94% (inactive). Besides, in assay [2], the inhibition of aggregation was -6.2% (inactive). Also, the nuclei count in assay [2] worked out at 98.6%; in assay [3] it was 102%. In addition, in assay [4], the fluorescence slope is -0.495 (inactive). Also, in assay [5], the NADPH fluorescence slope was -1.8e-05 (inactive). Besides, the slope in assay [6] is 0.00456 (inactive).
`COc1ccc(OC)c(S(=O)(=O)Nc2ccccc2SC)c1`: in assay [1], the cell count came to 623. Further, the inhibition in assay [1] is -5% (inactive); in assay [3], 20.9% (inactive); in assay [7] it was 21% (inactive); in assay [8], 24% (inactive). Further, the inhibition of aggregation in assay [2] was 20% (inactive). Besides, the values for the nuclei count in assay [2] and in assay [3] were 96.7% and 85.2%, respectively. Also, in assay [4], the fluorescence slope was -0.486 (inactive). For the same molecule, the NADPH fluorescence slope in assay [5] was -3.4e-05 (inactive). Besides, the slope in assay [6] is 0.00443 (inactive).
Take `CC(C(=O)Nc1ccccc1-c1ccccc1)N1CCOCC1` (stereo not drawn): the cell count in assay [1] is 555. For the same molecule, the inhibition in assay [1] was -17.7% (inactive); in assay [3], -27.4% (inactive); in assay [7], 3.12% (inactive); in assay [8] it was 86.4% (active). In assay [2], the inhibition of aggregation is 5.4% (inactive). Further, the nuclei count came to 89.4% in assay [2] and 127% in assay [3]. Further, the fluorescence slope in assay [4] is -0.527 (inactive). Moreover, the NADPH fluorescence slope in assay [5] is -6.7e-05 (inactive). Moreover, the slope in assay [6] was 0.00481 (inactive).
Turning to `Cn1nnc2cc(C(=O)N3CCCCCC3)ccc21`, the cell count in assay [1] amounted to 933. The inhibition in assay [1] is 2.7% (inactive); in assay [3] it was -5.7% (inactive); in assay [7], -1.25% (inactive); in assay [8] it was 12.6% (inactive). Besides, in assay [2], the inhibition of aggregation was -9% (inactive). In addition, the results for the nuclei count in assay [2] and in assay [3] were 105% and 107%, respectively. Moreover, the fluorescence slope in assay [4] was -0.478 (inactive). Also, the NADPH fluorescence slope in assay [5] was -4.7e-05 (inactive). The slope in assay [6] is 0.00659 (inactive).
Consider `O=C(Nc1cccc(O)c1)c1ccccc1`, for which, in assay [1], the cell count stood at 474. For the same molecule, the inhibition in assay [1] was 18.5% (inactive); in assay [3] it was -32.9% (inactive); in assay [7], -19.1% (inactive); in assay [8], -29.4% (inactive). Also, the inhibition of aggregation in assay [2] was 6% (inactive). The nuclei count in assay [2] stood at 98.6%; in assay [3] it was 102%. For the same molecule, the fluorescence slope in assay [4] is -0.521 (inactive). In addition, the NADPH fluorescence slope in assay [5] is 5e-06 (inactive). Besides, in assay [6], the slope is 0.00606 (inactive).
For `COc1ccc(-n2ncc3c(N4CCN(c5cccc(C)c5C)CC4)ncnc32)cc1`, the cell count in assay [1] stood at 589. Besides, the inhibition in assay [1] is -4.7% (inactive); in assay [3] it was -22% (inactive); in assay [7] it was 5.95% (inactive); in assay [8], 27.1% (inactive). Further, the inhibition of aggregation in assay [2] was -12.6% (inactive). Moreover, the nuclei count in assay [2] is 111%; in assay [3], 105%. In assay [4], the fluorescence slope was -0.566 (inactive). In assay [5], the NADPH fluorescence slope was -3.6e-05 (inactive). In addition, in assay [6], the slope was 0.0072 (inactive).
As to `COc1ccc(C2C3=C(CCCC3=O)Nc3nc(SCc4ccccc4)nn32)cc1OC` (stereo not drawn), the cell count in assay [1] is 665. The inhibition in assay [1] is -12.9% (inactive); in assay [3], 32.2% (inactive); in assay [7], 6.77% (inactive); in assay [8] it was 14.4% (inactive). In assay [2], the inhibition of aggregation is 9.2% (inactive). The nuclei count came to 91.2% in assay [2] and 105% in assay [3]. Besides, in assay [4], the fluorescence slope is -0.335 (inactive). The NADPH fluorescence slope in assay [5] is -6.9e-05 (inactive). For the same molecule, the slope in assay [6] was 0.00626 (inactive).
For the molecule `Cc1cc(NS(=O)(=O)Cc2ccccc2)cc(C)c1OCC(=O)N1CCOCC1`, in assay [1], the cell count was 323. Further, the inhibition was -3.3% (inactive) in assay [1], -47.7% (inactive) in assay [3], 14.5% (inactive) in assay [7] and 10.6% (inactive) in assay [8]. In addition, in assay [2], the inhibition of aggregation was -14.1% (inactive). The figures for the nuclei count in assay [2] and in assay [3] were 86.8% and 104%, respectively. The fluorescence slope in assay [4] was -0.478 (inactive). Also, the NADPH fluorescence slope in assay [5] is -4.7e-05 (inactive). Further, the slope in assay [6] was 0.00653 (inactive).
For the molecule `CCOC(=O)CNC(=O)CSc1nc(N)cc(N)n1`, the cell count in assay [1] stood at 434. Further, the inhibition is 5.1% (inactive) in assay [1], -62.6% (inactive) in assay [3], 1.91% (inactive) in assay [7] and 8.68% (inactive) in assay [8]. Also, the inhibition of aggregation in assay [2] was -0.1% (inactive). In addition, the figures for the nuclei count in assay [2] and in assay [3] were 106% and 108%, respectively. Also, the fluorescence slope in assay [4] is -0.385 (inactive). Further, the NADPH fluorescence slope in assay [5] was 2.9e-05 (inactive). Besides, the slope in assay [6] was 0.00537 (inactive).

(Values after PubChem BioAssay.)
